# FBPA coupling cs: inhibits coupling enzyme system, counter-screen for aldolase hits. coupling enzyme system counterscreen, AmpLite Red fluorescence. activity change, negative = inhibition, % at 58.2 µM, hits read low. actives 0.67% (n = 290,000). AID 2472; in the data active means activity change below about -30%
#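 First, compound is pin-transferred into glyceraldehyde-3-phosphate coupling-enzyme reagent at 57.5 uM final and held 10 min at RT. Next, substrate, coupling system and AmpLite Red are added. After 20 min RT, fluorescence (525/598 nm) is read.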
# ELG1 DNA repair: blocks ELG1-dependent DNA repair in HEK293T cells; HEK293T ELG1-luciferase reporter, luminescence, 16 h; DNA damage induced by 5-fluorouridine; Potency, µM (doses to about 46.1 µM), for the others: at the top dose activity change, negative = inhibition, most hits filed as inhibitors; AID 504467; actives 2.3% (n = 330,000); further: potency means the concentration at half of the fitted maximal effect; nearly all actives have a fitted effect of over 55% in size
#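 Quantitative HTS, concentration-response format. 2,000 cells/well co-treated with 5-fluorouridine and compound, 16 hr in 5% CO2 at 37 °C; ONE-Glo luminescence read after 30 min.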
# Sfp inh: blocks B. subtilis Sfp PPTase activity | Potency, µM, for inactives: largest response in the series, negative = inhibition, usual class: inhibitors | AID 1490 | Biochemical Sfp PPTase activity, qHTS | Q9F4F7 | actives 3.5% (n = 310,000);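 further: the enzyme is Sfp with the accession as filed and its product quenches rhodamine fluorescence; potency means the concentration at half of the fitted maximal effect; 0% = enzyme reaction without inhibitor and -100% = no enzyme wells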
#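 Reaction rates are the 30-min fluorescence difference (ex 525, em 598 nm) in wells containing 15 nM Sfp, 5 uM rhodamine-CoA and 12.5 uM BHQ-2-YbbR at pH 7.6 with 10 mM MgCl2.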
# Giardia kill: Giardia lamblia killing; Giardia lamblia trophozoite viability; activity change, % at 7.66 µM, hits read low; actives 0.15% (n = 340,000); AID 540267; in the data active means activity change below about -80%; inconclusive means between about -30% and that limit;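 further: parasites exposed to compound for two days anaerobically before the ATP read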
#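 Killing of trophozoites was scored by loss of ATP luminescence after a 48 hrs anaerobic exposure to compounds at 37 deg C, using 100 cells per well.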
# The depositor's hits bear a star; ? = inconclusive; nt = no result given; ! = not confirmed by another sample. This is a sample that favours compounds with a hit; in the whole collection about 5.5% have one here. Unless noted, the call rests on the fitted dose curve; in most records, active means well fitted curve in the direction sought with a large enough effect; inconclusive means small, poorly fitted or top-dose-only effect, or another doubt; inactive means no such curve, though single readings can be large; an effect the other way counts as inactive or inconclusive. Unless noted, on the % scale 0 is the no-effect control and ±100 the full control effect.
SMILES,FBPA coupling cs,ELG1 DNA repair,Sfp inh,Giardia kill
Nc1ccc2nc3c(=O)n(CCc4ccccc4)c(=O)[nH]c3nc2c1,-20,?,-18%,?
COc1ccc(CCn2c(C3CCCCC3)nc3c(c(=O)c4ccccc4n3C)c2=O)cc1,2,16µM*,-5%,-14
O=C(Nc1nnc(-c2ccco2)o1)c1ccc([N+](=O)[O-])s1,2,?,-11%,-81*
COc1cc(OC)cc(C(=O)NCC(=O)N2CCN(c3ccc(O)cc3)CC2)c1,-1,?,56µM*,-6
COc1ccc(CNC(=O)C(c2cccs2)N(Cc2ccco2)C(=O)Cc2cccs2)cc1 (stereo not given),-1,15µM*,-55%,-5
COc1ccc(NC(=O)c2sc3nc(N4CCCC4)c4c(c3c2N)CC(C)(C)OC4)cc1,nt,5.8µM*,10µM*,5
CCOc1ncccc1C(=O)OCc1csc(CC(=O)Nc2ccccc2C)n1,nt,-15%,nt,11
Cc1ccc(S(=O)(=O)N2CCOCC2)cc1NC(=O)CSc1nnc2cc(C)c3ccccc3n12,0,18µM*,3%,-1
C=CCOc1ccccc1CN1CCC(Oc2cc(C(=O)NC3CC3)ccc2OC)CC1,nt,1%,10%,7
CC(C)N(Cc1ccccc1)C(=O)CN1C(=O)NC2(CCCCCC2)C1=O,nt,-2%,nt,3
CC(C)C[C@@]12C(=O)N(c3cccc(Br)c3)C(=O)N1[C@H](c1ccc(F)cc1)[C@@H]1C(=O)N(C3CCCCC3)C(=O)[C@@H]12,nt,18%,nt,-4
Cc1ccc(CNC(=O)c2nccnc2C(=O)O)cc1,-1,14%,-2%,4
CCN1C(=O)/C(=C2\SC(=S)N(CCCOC)C2=O)c2ccccc21,-4,9%,13%,-1
COCCN1CC(CNC(=O)c2cc(COc3ccccc3SC)on2)CC1=O (stereo not given),0,22%,10%,18
Cc1ccc(C(=O)Nc2ccccc2C(=O)NCc2ccco2)cc1S(=O)(=O)N1CCCCC1,-2,12µM*,5%,-7
Cc1ccc(/C=C/c2nc3ccccc3[nH]2)o1,-10,?,5µM*,?
CC1CCc2c(sc(NC(=O)CN3CCN(C(=O)c4ccco4)CC3)c2C#N)C1 (stereo not given),2,16µM*,9%,-9
C[C@H]1C2=C3C(C[C@H]4C(=O)N(c5ccccc5)C(=O)[C@H]4[C@H]3[C@@]3(Cc4ccccc4)C(=NCCc4c[nH]c5ccccc45)OC(=O)N3C2=O)[C@H]2C(=O)N(c3ccccc3)C(=O)[C@H]21 (stereo not given in full),0,nt,6%,nt
COc1ccc(C2C(C)C(=O)C(C)C(c3ccc(OC)cc3)N2N=O)cc1 (stereo not given),nt,nt,nt,-6
Cn1cccc1-c1nc2ccc([N+](=O)[O-])cc2[nH]1,-16,?,79µM*,-8
CCOc1ccc2[nH]c(=O)c(C(c3nnnn3Cc3ccco3)N3CCCC(C)C3)cc2c1 (stereo not given),-10,-4%,13µM*,-4
O=C1CCCCC1Nc1ccc(Br)cc1 (stereo not given),nt,nt,nt,-11
N#Cc1cc(C#N)c(SCC(=O)N2CC(=O)Nc3ccccc32)nc1N,nt,12µM*,nt,32
Cc1ccc(-n2cc(CNCCc3ncc(C)[nH]3)c(-c3ccc(F)cc3)n2)cc1,-2,1%,56µM*,4
Cc1cc(C)nc(N2CCCC(C(=O)Nc3ccc4nc(C)c(C)nc4c3)C2)n1 (stereo not given),1,12µM*,-1%,2
SMILES,FBPA coupling cs,ELG1 DNA repair,Sfp inh,Giardia kill
O=C(Nc1ccccc1Cl)N(Cc1nc2ccccc2c(=O)[nH]1)Cc1cccs1,2,?,13%,3
Cc1cc(C)cc(NC(=O)C2CCCN(c3nc(C)cc(C)n3)C2)c1 (stereo not given),1,3%,10%,11
Cc1occc1C(=O)Nc1sc2c(c1C(N)=O)CCCCC2,-7,?,25µM*,-10
CC(=O)NS(=O)(=O)c1ccc(NC(=O)CSc2ccc(C)cc2)cc1,7,4%,79µM*,-23
COC(=O)CCC(=O)Nc1sc(C)c(C)c1C(N)=O,2,13%,14µM*,-7
CC(=O)c1ccc(S(=O)(=O)N2CCN(CC(=O)Nc3ccccc3C(=O)NC3CC3)CC2)cc1,nt,?,nt,0
CCOC(=O)c1cnc(-c2ccccc2)[nH]c1=O,-15,14%,-5%,-3
O=C(Nc1cccnc1)c1ccco1,2,15%,14%,-6
C/C=C\C=C/C(=O)Nc1cccc(C2=NOC3(C2)C[C@@H](C(N)=O)N(C(=O)COc2ccc(Cl)cc2)C3)c1 (stereo not given in full),-9,2%,20µM*,-22
Oc1ccc(C2C[C@H]3CC[C@@H]2C3)cc1O (stereo not given in full),-15,3%,22µM*,9
O=S(=O)(c1ccc(SCCO)nc1)N1CCOCC1,nt,?,nt,6
CC[C@H]1C2=C3C(CC[C@H]4C(OC)OC[C@](C)([C@@H]34)N(C(=O)OC(C)(C)C)C2)C(CO)C1CO (stereo not given in full),3,nt,1%,nt
COc1cc(C(c2c(C)[nH][nH]c2=O)c2c(C)[nH][nH]c2=O)ccc1OCc1ccc([N+](=O)[O-])cc1,-35*,?,-19%,-20
N#Cc1ccccc1/C=N/Nc1nc(-c2ccccc2)c2cc(Br)ccc2n1,2,?,-9%,-14
COc1cc(OC)cc(C(=O)N/N=C\c2ccoc2)c1,0,1%,10%,1
C[C@H](NC[C@H](O)CP(=O)(O)Cc1ccccc1)c1ccc(Cl)c(Cl)c1,0,nt,89µM*!,nt
COc1cc(CCNC(=O)c2ccccc2NC(=O)C2=C(C)OCCS2)cc(OC)c1OC,nt,?,6%,36
CN(Cc1ccco1)c1nc(-c2ccoc2)nc2ccccc12,7,nt,?,nt
CC1(C)OC(C)(C)/C(=C/Nc2ccc(O)cc2)C1=O,-44*,-7%,?,10
CC[C@H](C)[C@H](NC(=O)[C@H](CO)NC(=O)[C@H](CC(C)C)NC(=O)[C@@H]1CCCN1C(=O)[C@@H]1CCCN1C(=O)[C@H](CC(=O)O)NC(=O)[C@@H](N)CC(=O)O)C(=O)N[C@@H](CC(=O)O)C(=O)N[C@@H](CC(C)C)C(=O)N[C@H](C(=O)N[C@@H](Cc1ccccc1)C(=O)N[C@@H](Cc1cnc[nH]1)C(=O)N[C@@H](CC(C)C)C(=O)N[C@@H](CC(C)C)C(=O)N[C@@H](CCCNC(=N)N)C(=O)N[C@H](C(=O)N[C@@H](CC(C)C)C(=O)N[C@@H](CC(C)C)C(=O)N[C@@H](CCC(=O)O)C(=O)N[C@@H](CC(C)C)C(=O)N[C@@H](C)C(=O)N[C@@H](CCCNC(=N)N)C(=O)N[C@H](C(=O)N[C@@H](CCC(N)=O)C(=O)N[C@@H](CO)C(=O)N[C@@H](CCC(N)=O)C(=O)N[C@@H](CCCNC(=N)N)C(=O)N[C@@H](CCC(=O)O)C(=O)N[C@@H](CCCNC(=N)N)C(=O)N[C@@H](C)C(=O)N[C@@H](CCC(=O)O)C(=O)N[C@@H](CCC(N)=O)C(=O)N[C@@H](CC(N)=O)C(=O)N[C@@H](CCCNC(=N)N)C(=O)N[C@H](C(=O)N[C@H](C(=O)N[C@@H](Cc1ccccc1)C(=O)N[C@@H](CC(=O)O)C(=O)N[C@@H](CO)C(=O)N[C@H](C(N)=O)C(C)C)[C@@H](C)CC)[C@@H](C)CC)[C@@H](C)O)[C@@H](C)O)[C@@H](C)O,2,nt,4%,nt
COc1cccc(C2=CC(c3ccccc3)n3nnnc3N2)c1 (stereo not given),-8,3%,45µM*,0
COc1cc2c(cc1OC)C(c1cc3cc4c(cc3[nH]c1=O)OCO4)N(C(=O)C1CC1)CC2 (stereo not given),-1,7%,40µM*,-11
CC(C)C(OC(=O)CN1C(=O)COc2ccccc21)C(=O)NC1CCCC1 (stereo not given),2,-22%,16%,-9
O=C(Nc1ccc(Cl)cc1)N(Cc1nc2ccccc2c(=O)[nH]1)Cc1cccs1,-1,18µM*,4%,-13
CN(C(=O)COC(=O)c1ccc(Br)c(S(=O)(=O)N2CCOCC2)c1)C1CCCCC1,nt,?,nt,0
SMILES,FBPA coupling cs,ELG1 DNA repair,Sfp inh,Giardia kill
COc1cccc(C(CNc2ccc(S(=O)(=O)N3CCN(C)CC3)cc2[N+](=O)[O-])N(C)C)c1 (stereo not given),nt,4%,nt,-14
O=C1CNC(=S)N1CCc1ccc(O)c(O)c1,-11,11%,45µM*,-26
COc1ccc2[nH]c(=O)c(CNc3cc(C)ccc3C)cc2c1,-23,3%,50µM*,49
O=C(/C=C/c1cn(CC(O)CN2CCCCCC2)c2ccccc12)c1cccs1 (stereo not given),0,23%,-7%,7
O=C(Oc1ccc(/C=N/Nc2ccccc2)cc1)c1ccccc1,4,?,-14%,2
CCCCS(=O)(=O)N1CCc2nc(COc3ccccc3)c3c(c2C1)CO[C@@H](C)C3,0,nt,11%,nt
Cc1cc(SCC(=O)N2CCC(c3noc4ccc(F)cc34)CC2)nc2ccccc12,0,21µM*,6%,-4

# High-throughput results as filed in PubChem.
